Source: the supplement of paper PMC3334620
Whole data set: some 33,000 sequences, median “E-score (-0.5 to 0.5)” near -0.0059, cut for the highest 2% near 0.26. For the sample, the highest values were picked, then their nearest neighbours and some sequences at random.

target: T1, Cin5 (UniProt P40917); experiment: PBM E-score (8-mer binding enrichment) (E-score (-0.5 to 0.5)); higher = stronger / more preferred TF binding; conditions: protein concentration: 100 nM; construct: GST-full length
T1 sequence: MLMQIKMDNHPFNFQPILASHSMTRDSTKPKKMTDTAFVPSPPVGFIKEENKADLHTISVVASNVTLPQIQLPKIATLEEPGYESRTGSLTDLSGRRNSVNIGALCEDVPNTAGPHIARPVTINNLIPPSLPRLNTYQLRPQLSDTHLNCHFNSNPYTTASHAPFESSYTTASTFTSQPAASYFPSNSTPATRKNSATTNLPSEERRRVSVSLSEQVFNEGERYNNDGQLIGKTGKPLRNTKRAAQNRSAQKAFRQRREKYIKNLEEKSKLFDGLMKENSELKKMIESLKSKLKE
Experimental: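 Universal 'all 10-mer' protein binding microarrays (Agilent AMADID 015681) probed with GST-tagged S. cerevisiae TFs (full-length or DBD) made by in vitro transcription/translation (PURExpress), about 100-200 nM. Bound TF was detected with fluorescent anti-GST. Each ungapped 8-mer (which stands for itself and its reverse complement) is scored by the PBM enrichment score (E-score), a modified Wilcoxon-Mann-Whitney statistic from -0.5 to +0.5, computed with the Universal PBM Analysis Suite. Scale: above 0.35 generally sequence-specific binding.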

Sequence | PBM E-score
AAAATCAG | 0.00782
CTCGCTGA | -0.0383
TGACATCA | 0.356
CCGAATGA | -0.0132
CAAACTAA | 0.266
CGGGGAAG | -0.0981
ATAATAAG | 0.225
AGATTCTC | 0.0336
CTTATCTC | 0.0536
CTCAAACA | 0.0626
CTGTAGCA | -0.13
CTACTAAA | -0.0525
AAACTAAT | 0.312
ACTTCATC | -0.0118
AATTTATA | 0.249
AGAAGCTG | -0.049
CTCTATTA | 0.0158
AGTAGATA | 0.306
CCTTGCAC | -0.0869
CTAAGCAC | 0.183
AATCGAGA | 0.171
GACCGCGA | -0.129
AGGTTTAT | 0.251
CCGCTTAG | -0.0568
GATATAAA | 0.0539

Sequence | PBM E-score
GGTAAGCA | 0.318
GATAGCAA | 0.279
AGCTTACG | 0.337
GTTGAGTA | 0.0846
ATGCTTTA | -0.0364
CGGTAATC | -0.0552
CCTTCATC | -0.183
AATCACCG | 0.0462
GTAATCAC | 0.321
CTGGTTTC | 0.0335
ATTAATGA | 0.29
GGACAGGA | -0.275
ATATTGTA | 0.151
CATATAAG | 0.0464
ATCCGCGC | -0.0165
GCACCGGC | -0.178
AATTACAC | 0.0804
ATTAGGTC | 0.271
CAAGAATC | 0.133
AGTATTAG | 0.275
CTAATACA | 0.161
AATATCGG | 0.179
ACCGTAAT | 0.223
GAATCCGA | 0.0296
ATAATTAT | 0.341

Sequence | PBM E-score
GCCTCCGC | -0.203
GTCTAACA | -0.192
AAACATAC | 0.0238
ACCTATAC | 0.0459
CTGTATTA | 0.133
TCGTAAGA | -0.00999
TACCGGTA | 0.0137
ACAAGTAT | 0.221
ATAACCAA | 0.258
AAGTAACA | 0.316
CGCGCTAC | 0.029
ATTTTACG | 0.271
ATATAAAA | 0.154
AACAAAAA | 0.209
ATGCTTAA | 0.146
ACTATATC | 0.214
CTGCTTAA | 0.00628
AGTATTTA | 0.0905
ATATTAAG | 0.122
CTATCATA | 0.21
AAATGAAA | 0.266
GTTGATGA | 0.154
AAAATCCT | -0.223
CCGCCACG | -0.222
CACTATAA | -0.0724

Sequence | PBM E-score
ATATTATG | 0.379
CCGGCTTC | 0.0218
ATTATTAA | 0.316
CTGTAAGA | -0.00022
GGTTGCTA | -0.0578
GTGACATA | 0.303
TCCATTCA | 0.0889
GATAATAA | 0.199
AGTAAGCC | 0.216
TAATACGA | 0.12
GAACATAA | 0.198
ATGACATA | 0.296
CAGCTTAG | 0.0588
AACCCCTT | -0.0504
ACAGGGAT | 0.0409
AACACTGA | 0.271
CGTGAAAG | -0.0748
CAGTAATC | 0.15
GCTTACAA | 0.248
GGAAGATA | 0.13
GACTACCC | -0.127
GTAACCCA | 0.234
ACTATTCG | 0.224
CTGCTATA | 0.117
CCATAATC | 0.245

Sequence | PBM E-score
ATAGGGCA | -0.0914
CCTATCCG | -0.0857
GTAAGCCA | 0.264
GGGAATCA | -0.0779
CTTATGAA | 0.0936
ATCACATA | 0.291
CATATATC | 0.102
CTTGCGTC | -2e-05
GAAATATA | 0.287
GTATCCAC | -0.00124
CGATTACG | 0.389
CGTAATAG | 0.223
CGACTTGA | -0.0696
CTTCAGTA | 0.0297
GTAGATTA | 0.232
CCATGTAG | -0.00831
CTCGTAAG | 0.304
GTAATATA | 0.323
ATTAACAG | 0.0268
TGATTAAA | 0.0915
AATTCACG | -0.0153
GATTATGA | 0.291
AATCATCC | 0.227
ATCACAGA | -0.0171
ATTTTTCC | -0.0233

Sequence | PBM E-score
CTATGATC | -0.0495
TACTTGCA | 0.141
AGCCATCA | 0.131
CCCTAATC | 0.0683
ACACACCG | -0.137
ATTATCTA | 0.315
GTATAAAA | 0.26
GCTCCGCA | -0.16
GATAACAA | 0.1
CATAAAGA | 0.104
GAATTCCA | 0.173
CCTTCTTC | -0.107
CGTAGAGC | -0.0105
CGGAAATC | 0.137
ACGGCAAG | -0.0312
ACATGTAG | 0.278
ACTTAACA | 0.0535
ATCGATTA | 0.248
CAGACGAC | -0.168
TAATGGTA | -0.00375
TCATATGA | 0.272
GATCCCTA | -0.0517
TCATTAAA | 0.353
CCCACCCA | 0.21
AGAGGAGC | -0.233

Sequence | PBM E-score
ACGGAAAT | 0.305
GGCGGCAA | -0.184
GTAGAACA | -0.165
AACGCGCA | 0.0734
ATTTTGTA | 0.286
ATTCCACA | 0.266
TACAAATA | 0.239
AACAGACA | 0.32
GACATAAA | 0.239
CATCAAAC | 0.0949
CTAAGCGA | 0.0261
CATTTTAG | 0.137
ATTAGGTG | 0.131
AATATAGC | 0.0896
ACCTTACA | -0.0412
GCAATACA | 0.274
AAGGGTGA | -0.0502
CGTAGTGC | -0.0666
TGGTCGAA | -0.242
ACGGAAAC | -0.00025
ACGCAGCC | -0.0404
CATACATA | 0.213
CCTTCATA | 0.0109
AATATTTA | 0.217
CTCTTACA | 0.0444
